Bioassay records from PubChem.
Rows were chosen to be rich in hits. Some 5.7% of all compounds tested hit in one or more screens of this group.
D3 ag – agonists of human D3 dopamine receptor | P35462 | D3R DiscoveRx beta-arrestin cells, luminescence, 90 min | max activation, % | 410,000 compounds, 0.58% hits | AID 652048; in the data active = max activation above about 30%; also: 0% is about no effect
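Agonist mode: compounds and dopamine controls were applied to plated cells for 90 min at 37 degrees C after an overnight attachment at 1500 cells/well. Luminescent read-out followed 30 - 60 minutes at room temperature with DiscoveRx detection reagent.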
D3 antag – antagonists of human D3 dopamine receptor; P35462; D3R cells, DiscoveRx beta-arrestin luminescence, antagonist mode; hits give low values; max response, negative = inhibition, %; 360,000 compounds, 2.5% hits; in the data active = max response below about -50%; inconclusive = no clear call, values can overlap the other calls; also: % is scaled to controls: 0 for no effect and ±100 for the full control effect
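Cells expressing the human receptor were seeded at 1500 cells/well, incubated overnight at 37 degrees C in 5% CO2, then exposed to library compounds with dopamine controls for 90 minutes at 37 degrees C before luminescent detection.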
HEK293 tox – cytotoxicity in counter-screen for GLP-1R inverse agonists | 410,000 compounds, 0.13% hits | AID 624418 | Potency, µM (titrated, usually from 38.3 µM), without a hit: at the top dose activity change, negative = inhibition, hits mostly inhibitors | HEK293 cAMP-luciferase reporter cells, luminescence, 24 h;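 also: loss of luciferase light is scored as toxicity; potency is read from the fitted curve at half-maximal effect; % is scaled to controls: 0 for no effect and ±100 for the full control effect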
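1536-well qHTS counterscreen of the MLSMR; 200 cells/uL, 12 h pre-incubation, 23 nL cpd, 24 h at 37 deg C 5% CO2, luciferase detection reagent, 12 min RT, luminescence. Inhibition = undesired.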
GLP1R ag – agonists of human GLP-1 receptor; HEK293 GLP-1R CRE-luciferase, luminescence, 4-6 h; cells express a hypersensitive GLP-1R form; P43220; Potency, µM (top dose mostly 45.6 µM), without a hit: top-dose activation, usual class: activators; 380,000 compounds, 0.007% hits; also: potency is read from the fitted curve at half-maximal effect; % of control where 0% means no effect
GLP1R inv ag – GLP-1 receptor (human) inverse agonism; 410,000 compounds, 1.6% hits; Potency, µM (doses to about 38.3 µM), without a hit: at the highest dose activity change, negative = inhibition, hits mostly inhibitors; P43220; HEK293 GLP-1R CRE-luciferase, luminescence, 24 h; GLP-1R form is constitutively active; also: potency is read from the fitted curve at half-maximal effect; % is scaled to controls: 0 for no effect and ±100 for the full control effect; nearly all actives have a fitted effect of over 55% in size
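HEK293 cells stably co-expressing constitutively active GLP-1R and a cAMP-responsive luciferase reporter were seeded in DMEM with 10% Nu serum, given compounds after 12 h, and incubated 24 h at 37 deg C. Luminescence was then read.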
ClpP mod – qHTS Assay for Activators of ClpP; purified B. subtilis ClpP, FRET peptide cleavage, 20 min; 340,000 compounds, 1.9% hits; Potency, µM (titrated, usually from 57.5 µM), without a hit: at the top dose activity change, negative = active; active = well fitted falling curve with a large enough effect; inconclusive = small, poorly fitted or top-dose-only effect; inactive = no such curve, though single readings can be large or run the other way; also: potency is read from the fitted curve at half-maximal effect; the source files actives as falling curves though it sought activators and does not explain the sign; nearly all actives have a fitted effect of over 65% in size
Target sequence (P80244 whole entry, looked up): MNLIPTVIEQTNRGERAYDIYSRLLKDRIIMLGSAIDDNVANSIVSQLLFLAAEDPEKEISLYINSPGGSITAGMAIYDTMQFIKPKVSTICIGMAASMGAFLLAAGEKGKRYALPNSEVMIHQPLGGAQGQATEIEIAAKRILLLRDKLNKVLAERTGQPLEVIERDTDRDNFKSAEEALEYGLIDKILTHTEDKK
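Buffer: 100 mM Tris/HCl pH8, 100 mM KCl, 0.05% low protease BSA, 2.5% glycerol, 0.01% Tween-20. ClpP 10 microg/mL final; 20 min RT; delta FRET normalized to ADEP and DMSO controls.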
* = called active by the depositor; ? = inconclusive; . = no result given. Unless noted, calls follow the shape of the dose curve; as a rule, active = well fitted curve in the direction sought with a large enough effect; inconclusive = small, poorly fitted or top-dose-only effect, or another doubt; inactive = no such curve, though single readings can be large; an effect the other way counts as inactive or inconclusive.

SMILES	D3 ag	D3 antag	HEK293 tox	GLP1R ag	GLP1R inv ag	ClpP mod
COc1ccc(-c2nc(CS(=O)CC(=O)NCCc3ccccc3)c(C)o2)cc1OC (stereo not given)	-5	.	4%	.	44%	16µM*
CCCCn1c(NCc2ccccc2NS(=O)(=O)c2ccc(C)cc2)nc2ccccc21	-10	-29	-18%	-27%	?	-3%
CCc1ccccc1NC(=S)NC1CC2CCC(C1)N2Cc1ccc(F)cc1 (stereo not given)	-20	-90*	1%	2%	?	1%
CC(C)(CO)NC12CC3CC(CC(C3)C1)C2	1	-14	-6%	2%	-3%	-2%
O=C(CCn1c(=O)c2sccc2n(Cc2ccccc2F)c1=O)NCc1ccc2c(c1)OCO2	1	.	-7%	.	3%	-3%
CCCS(=O)(=O)NC(=O)C1(C)CCN(C(=O)c2ccnc(Cl)c2)C1 (stereo not given)	-4	0	1%	9%	11%	2%
CCc1ccc(CNC(=O)c2nn(-c3ccc(C)cc3)c(=O)c3c2c2ccccc2n3C)cc1	-14	.	2%	.	1%	-4%
COc1ccc(O)c(-c2[nH]ncc2C(=O)c2ccccc2)c1	-6	-57*	58%	7%	-8%	0%
CCc1ccc(Oc2c(C(F)(F)F)oc3c(CN4CCN(C)CC4)c(O)ccc3c2=O)cc1	-22	.	16%	-8%	15%	-2%
Cn1c(N)c(C(=O)COC(=O)c2ccccc2C(=O)c2ccc(Cl)cc2)c(=O)n(C)c1=O	7	-17	-21%	14%	11µM*	.
COC(C)=O	6	.	.	-3%	.	.
COCCNC(=O)c1c(CS(=O)(=O)c2ccccc2)noc1C(=O)NCc1ccccc1	36*	13	8%	-5%	-8%	0%
Cc1ccc(C)c(OCCCNCc2ccccc2)c1	-6	-54*	6%	0%	-28%	-1%
Clc1ccc(-c2cn3cccnc3n2)cc1Cl	0	18	9%	-13%	13%	11µM*
O=C(NCc1cccs1)c1ccc2nc([C@@H]3O[C@H](CO)[C@H](O)[C@H](O)[C@H]3O)[nH]c2c1	3	15	4%	1%	5%	0%
Cc1ccc(C)c(-n2cc(CNCCCn3cccn3)c(-c3ccccc3)n2)c1	-18	-20	1%	0%	11µM*	.
Cc1ccc(-c2c(C)n3c4c(=O)n(C)c(=O)n(C)c4nc3n2-c2cccc(O)c2)cc1	4	.	-5%	-5%	19%	-14%
O=C(O)CCC(=O)N1CC=C(c2ccccc2)CC1	-23	?	1%	-1%	5%	-16%
CSc1ccccc1NC(=O)CN(C)CC(=O)NCC(=O)Nc1ccc(F)cc1	2	-50*	-8%	-6%	-14%	-1%
O=C(c1cc(-c2ccccc2)nc2ccccc12)N1CCc2ccccc2C1	2	8	-19%	-12%	11µM*	-1%
COc1cc(N(C)C)ccc1C=c1c2ccccc2n2c1cc(-c1ccccc1)[n+]2C	-1	5	13µM*	-16%	8.9µM*	-4%
Clc1ccc2c(c1)c1ccccc1n2CN1CCOCC1	-4	41	7%	3%	?	-8%
